According to PubChem BioAssay:
Active and inactive are the calls of the source.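 Rule for the calls, unless noted: active = normalized viability below 100% at a tested concentration; inactive = the rest.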

Columns and labels:
[1] = viability loss with induced miR-34 in A549 – imaging, A549 dox-inducible miR-34, nuclei and caspase counts, primary screen (AID 1347080;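 active = compounds whose cell count with miR-34 switched on is under 0.7 times the count with it off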); details: A549 miR-34 inducible, Hoechst nuclei count, 48 h
[2] = MELAS cybrid and Rieske KO viability enhancers – cell-based, MELAS cybrids, Rieske KO mouse fibroblasts, CellTiter-Glo, primary screen (AID 1508586;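 active = mean z-score across replicates of 1.96 or higher in either the MELAS or the Rieske mutant cell line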;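 note: z relative to plate mean and SD of compound and empty wells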); details: low glucose
[3] = drug combination growth inhibition, ovarian cancer – cell-based, oncology-focused library, rucaparib conditional, profiling panel (AID 1508598); details: patient-derived ovarian cancer cells, CellTiter-Glo viability, 144 h, stronger effect = lower value
[4] = stronger effect = lower value, cell number ratio, induced over uninduced
[5] = measured here: relative caspase fold change +Dox/-Dox
[6] = measured here: total cells with miR-34 induction, stronger effect = lower value
[7] = measured here: total cells without miR-34 induction
[8] = MELAS cybrid survival, CellTiter-Glo 48 h, stronger effect = higher value
[9] = Rieske KO mouse fibroblast survival, CellTiter-Glo 72 h
[10] = at 0.000305 µM, OCI-C5x cells, with rucaparib 10 µM, 100% = cells with rucaparib alone
[11] = at 0.000305 µM, OCI-C5x cells, without rucaparib
[12] = at 0.000305 µM, OCI-P5x cells, with rucaparib 20 µM, 100% = cells with rucaparib alone
[13] = at 0.000305 µM, OCI-P5x cells, without rucaparib
[14] = at 0.00122 µM, OCI-C5x cells, with rucaparib 10 µM, 100% = cells with rucaparib alone
[15] = at 0.00122 µM, OCI-C5x cells, without rucaparib
[16] = at 0.00122 µM, OCI-P5x cells, with rucaparib 20 µM, 100% = cells with rucaparib alone
[17] = at 0.00122 µM, OCI-P5x cells, without rucaparib
[18] = at 0.00488 µM, OCI-C5x cells, with rucaparib 10 µM, 100% = cells with rucaparib alone
[19] = at 0.00488 µM, OCI-C5x cells, without rucaparib
[20] = at 0.00488 µM, OCI-P5x cells, with rucaparib 20 µM, 100% = cells with rucaparib alone
[21] = at 0.00488 µM, OCI-P5x cells, without rucaparib
[22] = at 0.0195 µM, OCI-C5x cells, with rucaparib 10 µM, 100% = cells with rucaparib alone
[23] = at 0.0195 µM, OCI-C5x cells, without rucaparib
[24] = at 0.0195 µM, OCI-P5x cells, with rucaparib 20 µM, 100% = cells with rucaparib alone
[25] = at 0.0195 µM, OCI-P5x cells, without rucaparib
[26] = at 0.0781 µM, OCI-C5x cells, with rucaparib 10 µM, 100% = cells with rucaparib alone
[27] = at 0.0781 µM, OCI-C5x cells, without rucaparib
[28] = at 0.0781 µM, OCI-P5x cells, with rucaparib 20 µM, 100% = cells with rucaparib alone
[29] = at 0.0781 µM, OCI-P5x cells, without rucaparib
[30] = at 0.313 µM, OCI-C5x cells, with rucaparib 10 µM, 100% = cells with rucaparib alone
[31] = at 0.313 µM, OCI-C5x cells, without rucaparib
[32] = at 0.313 µM, OCI-P5x cells, with rucaparib 20 µM, 100% = cells with rucaparib alone
[33] = at 0.313 µM, OCI-P5x cells, without rucaparib
[34] = at 1.25 µM, OCI-C5x cells, with rucaparib 10 µM, 100% = cells with rucaparib alone
[35] = at 1.25 µM, OCI-C5x cells, without rucaparib
[36] = at 1.25 µM, OCI-P5x cells, with rucaparib 20 µM, 100% = cells with rucaparib alone
[37] = at 1.25 µM, OCI-P5x cells, without rucaparib
[38] = at 5 µM, OCI-C5x cells, with rucaparib 10 µM, 100% = cells with rucaparib alone
[39] = at 5 µM, OCI-C5x cells, without rucaparib
[40] = at 5 µM, OCI-P5x cells, with rucaparib 20 µM, 100% = cells with rucaparib alone
[41] = at 5 µM, OCI-P5x cells, without rucaparib

C[C@]12C=CC(=O)C=C1CC[C@@H]1[C@H]2C(=O)C[C@@]2(C)[C@H]1CC[C@@]2(O)C(=O)CO
7790: cell count [1, 6]
-0.016: z-score [2, 9]
inactive: fold change [1, 4] 0.899 | z-score [2, 8] -0.304 | viability [3, 10] 112% | viability [3, 11] 111% | viability [3, 14] 111% | viability [3, 15] 107% | viability [3, 18] 107% | viability [3, 19] 102% | viability [3, 22] 110% | viability [3, 23] 102% | viability [3, 26] 109% | viability [3, 27] 101% | viability [3, 30] 120% | viability [3, 34] 111% | viability [3, 38] 115%
active: viability [3, 12] 93.3% | viability [3, 13] 93.5% | viability [3, 16] 95.9% | viability [3, 17] 93.2% | viability [3, 20] 91% | viability [3, 21] 90.1% | viability [3, 24] 88.4% | viability [3, 25] 84.5% | viability [3, 28] 85% | viability [3, 29] 88.3% | viability [3, 31] 94.4% | viability [3, 32] 85.2% | viability [3, 33] 78.8% | viability [3, 35] 97.7% | viability [3, 36] 85.8% | viability [3, 37] 76.5% | viability [3, 39] 98.1% | viability [3, 40] 75.2% | viability [3, 41] 77.4%
8660: cell count [1, 7]
0.898: fold change [1, 5]

NC(=O)c1cnc(NC2CCCCC2N)nc1Nc1cccc(-n2nccn2)c1 (centres undefined)
-1.57: z-score [2, 9]
1580: cell count [1, 6]
0.778: fold change [1, 5]
1920: cell count [1, 7]
inactive: fold change [1, 4] 0.82 | z-score [2, 8] -0.344

C[C@]12CC[C@H]3c4ccc(O)cc4CC[C@H]3[C@@H]1CCC2=O
inactive: fold change [1, 4] 0.911 | z-score [2, 8] -0.223 | viability [3, 10] 108% | viability [3, 11] 116% | viability [3, 12] 102% | viability [3, 13] 111% | viability [3, 14] 112% | viability [3, 15] 117% | viability [3, 16] 101% | viability [3, 17] 106% | viability [3, 18] 115% | viability [3, 19] 120% | viability [3, 21] 100% | viability [3, 22] 114% | viability [3, 23] 108% | viability [3, 26] 115%
0.742: z-score [2, 9]
1.15: fold change [1, 5]
7600: cell count [1, 6]
8340: cell count [1, 7]
active: viability [3, 20] 99.5% | viability [3, 24] 96.5% | viability [3, 25] 96.2% | viability [3, 27] 99.8% | viability [3, 28] 96.1% | viability [3, 29] 66% | viability [3, 30] 81.6% | viability [3, 31] 57.7% | viability [3, 32] 80.9% | viability [3, 33] 42.9% | viability [3, 34] 78% | viability [3, 35] 63.5% | viability [3, 36] 65% | viability [3, 37] 29.9% | viability [3, 38] 36.6% | viability [3, 39] 23.7% | viability [3, 40] 43.7% | viability [3, 41] 13.5%

O=C(CCCS)NC1CCN(C(=O)COc2ccc(Cl)cc2Cl)CC1
8940: cell count [1, 7]
1.05: z-score [2, 9]
inactive: fold change [1, 4] 0.885 | z-score [2, 8] -0.37
7910: cell count [1, 6]
0.313: fold change [1, 5]

CC(C)NCCCn1c(Sc2cc3c(cc2I)OCO3)nc2c(N)ncnc21
2580: cell count [1, 6]
inactive: fold change [1, 4] 1.06 | viability [3, 10] 125% | viability [3, 11] 112% | viability [3, 14] 129% | viability [3, 15] 108% | viability [3, 16] 102% | viability [3, 18] 119% | viability [3, 19] 107% | viability [3, 22] 126% | viability [3, 23] 122% | viability [3, 24] 101% | viability [3, 26] 139% | viability [3, 27] 127% | viability [3, 28] 105% | viability [3, 29] 107% | viability [3, 30] 143%
-0.929: z-score [2, 9]
0.435: fold change [1, 5]
active: z-score [2, 8] 3.04 | viability [3, 12] 95.1% | viability [3, 13] 94.7% | viability [3, 17] 94.3% | viability [3, 20] 99.8% | viability [3, 21] 98.3% | viability [3, 25] 97.9% | viability [3, 31] 60.7% | viability [3, 32] 15.7% | viability [3, 33] 9.78% | viability [3, 34] 77.5% | viability [3, 35] 33.9% | viability [3, 36] 17.3% | viability [3, 37] 8.78% | viability [3, 38] 15.7% | viability [3, 39] 9.3% | viability [3, 40] 7.34% | viability [3, 41] 6.28%
2430: cell count [1, 7]

CCNC(=O)c1noc(-c2cc(Cl)c(O)cc2O)c1-c1ccc(OC)cc1
2420: cell count [1, 7]
-1.9: z-score [2, 9]
2390: cell count [1, 6]
0.496: fold change [1, 5]
inactive: fold change [1, 4] 0.987 | viability [3, 10] 129% | viability [3, 11] 113% | viability [3, 12] 105% | viability [3, 14] 120% | viability [3, 15] 120% | viability [3, 16] 101% | viability [3, 17] 102% | viability [3, 18] 138% | viability [3, 19] 120% | viability [3, 20] 100% | viability [3, 21] 101% | viability [3, 22] 181% | viability [3, 23] 140%
active: z-score [2, 8] 2.58 | viability [3, 13] 98% | viability [3, 24] 33.1% | viability [3, 25] 82.6% | viability [3, 26] 73.6% | viability [3, 27] 39.7% | viability [3, 28] 17.1% | viability [3, 29] 9.14% | viability [3, 30] 39% | viability [3, 31] 22.6% | viability [3, 32] 12% | viability [3, 33] 7.17% | viability [3, 34] 9.37% | viability [3, 35] 6.36% | viability [3, 36] 4.69% | viability [3, 37] 4.76% | viability [3, 38] 8.73% | viability [3, 39] 6.88% | viability [3, 40] 4.38% | viability [3, 41] 3.37%
